Laboratory results published in PubChem BioAssay (NCI).
This is part of a sample that, as a whole, favours compounds with a hit. Of some 79,000 tested, about 15% had one in any assay. A number with no mark means an inactive call. Active and inactive are the calls of the source. Rule as the data show it: active = growth inhibition above about 70%; inactive = the rest. Where a SMILES comes first, the peptide text is derived from it. [ ]: non-standard residue; d: D form. The star is where a group is joined. ξ: configuration not given here. Tos = Cc1ccc(S(=O)(=O)*)cc1; ξY = NC(Cc1ccc(O)cc1)C(=O)O

Assay: NCI Yeast Anticancer Drug Screen. Data for the rad50 strain (AID 155);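 also: 0% = growth of vehicle-only cultures of the same strain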
Settings: S. cerevisiae rad50 strain growth inhibition; at 50.0 µM; stronger effect = higher value
Method in brief: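 A DNA repair-deficient yeast mutant serves as the test organism; compound-induced growth inhibition is calculated against vehicle-treated cells.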

Compound | growth inhibition
CC(C)(C)C1CC[C@H]2c3c([nH]c4ccc(Br)cc34)[C@H]3C(=O)N(c4ccccc4)C(=O)[C@H]3[C@H]2C1 (stereo not given in full) | 18.4%
O=C(/C=C/c1ccccc1)OCCCl | -23.4%
Cn1cccc1/C=N/N=C(/N)NO | 22.9%
COc1ccc2ccccc2c1I | 18.4%
O=C1C(CO)=C[C@@H](O)[C@H]2O[C@@H]12 | 8.25%
CCOC(CNCCC(=O)OC)OCC | -31.9%
CCCCNc1nc2ccccc2c2c1ncn2CC(C)C | -7.4%
CC1CCOC(C)(Cc2ccccc2)O1 (stereo not given) | -2.8%
CC(=O)c1c(O)ccc2c(C)cc(=O)oc12 | 37.5%
O=C1NC2(CCN(CCCC3(c4ccc(F)cc4)OCCO3)CC2)Oc2ccccc21 | -11.6%
CCOP(=O)(OCC)OC1CC(n2cnc3c(N(CC)CC)ncnc32)OC1CO[Si](C)(C)C(C)(C)C (stereo not given) | 19.1%
CC(=O)/C=C1/NC(C(=O)c2ccccc2)=CNC1c1ccccc1 (stereo not given) | 4.95%
CCOC(=O)c1c(NCc2ccccc2)n(-c2ccccc2)c(=S)n(-c2ccccc2)c1=O | 17.1%
CCOC(=O)C1(C)CCCc2sc(N)c(C#N)c21 (stereo not given) | -42.4%
Nc1c(O)cccc1C(=O)O | -16.2%
Cc1cc(C)c(C2CC(O)C(CO)O2)cc1C (stereo not given) | -2%
Nc1ccc(S(=O)(=O)NCCS(=O)(=O)O)cc1 | 3.45%
Cc1nn(C(=O)c2ccncc2)c2c1C(c1ccccc1)SC(N)=N2 (stereo not given) | -2.9%
CCC(C(C)O)[N+](=O)[O-] (stereo not given) | 32.8%
CCN(CC)CCNc1c2ccc(Cl)cc2nc2c1c(C)nn2C | -7.05%

Compound | growth inhibition
ClC(Cl)(Cl)SSC(=Nc1ccccc1)SSC(Cl)(Cl)Cl | 70.8% (active)
CC1CN=C(c2c(O)ccc3ccccc23)S1 (stereo not given) | 42.9%
CCc1c(C)c(C#N)c(=S)n(C2OC(COC(C)=O)C(OC(C)=O)C(OC(C)=O)C2OC(C)=O)c1-c1ccccc1 (stereo not given) | 2.55%
O=C1NC(CO)C(=O)NC1CO (stereo not given) | 3.7%
CCCCC(CCCC)(C(=O)NC)c1ccccc1 | 3.85%
CN(C)CCC(CCN(C)C)=NOC(=O)c1ccccc1 | -5.45%
COC(=O)C(Cc1ccc(O)cc1)NC(=O)CNS(=O)(=O)c1ccc(C)cc1 (stereo not drawn) (Tos-Gly-[ξY]-OMe) | 35.8%
C/C(=N/O)c1ccc(O)cc1O | -16.7%
Cc1cc(Cl)ccc1NC(N)=O | -5.95%
O=C(OCC1OC(Br)CC(OC(=O)c2ccc([N+](=O)[O-])cc2)C1OC(=O)c1ccc([N+](=O)[O-])cc1)c1ccc([N+](=O)[O-])cc1 (stereo not given) | 6.9%
CCCCCCCCOC(=O)C(C)OC(C)=O (stereo not given) | 17.2%
CN(C)Cn1c2ccccc2c2ccccc21 | -2.05%
NCCCn1c2ccccc2c2cnccc21 | 7.2%
[N-]=[N+]=Nc1ccccc1Oc1ccccc1 | 9.85%
COc1ccccc1NC(=O)C(CC(C(=O)Nc1ccccc1OC)/C(C)=N/Nc1ccc([N+](=O)[O-])cc1[N+](=O)[O-])/C(C)=N/Nc1ccc([N+](=O)[O-])cc1[N+](=O)[O-] (stereo not given) | 14.8%
CC(=O)C1C(=O)C(=O)N(c2ccc(S(N)(=O)=O)cc2)C1=O (stereo not given) | -37.3%
CC(C)OCC(O)CNCCN (stereo not given) | -30.8%
CCOC(=O)C/C(C)=N\NS(=O)(=O)c1ccc([N+](=O)[O-])cc1 | 3.05%
Cc1cc(-n2cnc3c(Cl)ncnc32)ccc1N | 10.8%
CCOC(=O)CNc1nc(Cl)nc(NCC(=O)OCC)n1 | 3.05%
